Screening results as filed in PubChem BioAssay.
USP2a inhib: USP2a (human) protease inhibition. USP2a enzymatic assay, qHTS inhibition. Potency, µM (series often up to 38.3 µM), for the others: at the top dose activity change, negative = inhibition, hits mostly inhibitors. 0.1% of 60,000 active; further: potency means the concentration at half of the fitted maximal effect; nearly all actives have a fitted effect of over 60% in size
Target sequence (O75604 whole entry, looked up): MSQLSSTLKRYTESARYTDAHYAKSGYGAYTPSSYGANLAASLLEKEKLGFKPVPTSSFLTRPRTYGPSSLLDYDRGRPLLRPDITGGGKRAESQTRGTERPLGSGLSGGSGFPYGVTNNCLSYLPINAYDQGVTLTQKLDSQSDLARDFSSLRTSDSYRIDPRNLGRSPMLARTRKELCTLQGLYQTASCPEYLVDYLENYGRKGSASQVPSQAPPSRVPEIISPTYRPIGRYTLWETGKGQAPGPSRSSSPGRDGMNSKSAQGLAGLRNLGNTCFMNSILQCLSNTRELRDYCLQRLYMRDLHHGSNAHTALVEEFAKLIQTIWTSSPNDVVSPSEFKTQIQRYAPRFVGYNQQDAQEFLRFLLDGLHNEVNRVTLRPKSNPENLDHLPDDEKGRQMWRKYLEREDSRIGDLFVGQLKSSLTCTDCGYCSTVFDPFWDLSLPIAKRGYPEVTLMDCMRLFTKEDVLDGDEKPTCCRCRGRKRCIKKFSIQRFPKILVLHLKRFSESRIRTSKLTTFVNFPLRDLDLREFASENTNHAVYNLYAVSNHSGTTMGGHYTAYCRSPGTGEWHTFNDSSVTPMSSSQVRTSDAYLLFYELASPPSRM
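20 nM USP2 core + cpd, 30 min RT; add 20 nM Ub-PLA2/20 uM NBD C6-HPC; read Ex460/Em535 at 0 h and 2.5 h. Normalized to NEM; qHTS curve fit/classification.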
HADH2 inh: HADH2 (human) dehydrogenase inhibition; AID 886; recombinant HADH2, NADH fluorescence, beta-hydroxybutyryl-CoA; Q99714; 3.4% of 73,000 active; Potency, µM (top dose mostly 57.1 µM), for inactives: at the highest dose activity change, negative = inhibition, most hits filed as inhibitors; further: potency means the concentration at half of the fitted maximal effect; on the % scale 0 is the no-effect control and ±100 the full control effect; nearly all actives have a fitted effect of over 60% in size
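His-tagged recombinant enzyme from E. coli, 20 nM, preincubated 15 min RT with compound; reaction started with 1 mM NAD+ and 90 uM beta-hydroxybutyryl-CoA in 100 mM Tris-HCl pH 9.0. NADH fluorescence (ex 360/em 450) read over 4 min; last-minus-first difference.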
AID923: qHTS Assay for Allosteric/Competitive Inhibitors of Caspase-1: Spectroscopic Profiling in AFC Spectral Region | compound fluorescence, AFC spectral region (405/520 nm) | Potency, µM (top dose mostly 57.5 µM), without a hit: at the top dose fluorescence increase, most hits filed as activators | 1.1% of 75,000 active | AID 923, 2007; further: potency means the concentration at half of the fitted maximal effect; 0% is about no effect
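Titrations up to 57 uM read every 20 sec for 3 min (405/520 nm) with 50 nM caspase 1 and 5 uM Ac-WEHD-AFC, pH 7.5 HEPES buffer. Fluorescence-vs-time intercept gave baseline, scaled against on-plate AFC standard.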
HSD17B inhib: blocks hydroxysteroid 17-beta dehydrogenase activity | recombinant HSD17B10, NADH fluorescence kinetic | Potency, µM (highest dose often 57.1 µM), inactives show at the top dose activity change, negative = inhibition, actives largely listed as inhibitors | 7.6% of 75,000 active;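 further: the protocol describes HADH2 (HSD17B10) and not the HSD17B4 of the title; potency means the concentration at half of the fitted maximal effect; on the % scale 0 is the no-effect control and ±100 the full control effect; nearly all actives have a fitted effect of over 70% in size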
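Activity followed as NADH fluorescence increase (ex 360, em 450 nm) every 30 seconds for 4 min, using final 90 uM beta-hydroxybutyryl CoA and 1 mM NAD+. Recombinant His-tagged enzyme, 20 nM, pH 9.0 Tris buffer, 15 min compound preincubation.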
4-MU autofl: compounds fluorescent in 4-MU spectral region; compound autofluorescence, 340/450 nm, 4-MU equivalents; active compounds read high; max dye-equivalent concentration, M; 11% of 59,000 active; in the data active means max dye-equivalent concentration above about 10 nM; inconclusive means mostly about 1.1 nM to 9.6 nM
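Intrinsic fluorescence at 340/450 nm (ex/em) was read after 15 min at room temperature in pH 8.0, 100 mM Tris. Each compound concentration expressed as 4-MU-equivalent concentration from a six-point 4-MU standard series on each plate.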
A350 autofl: A350 region autofluorescence. Compound autofluorescence, 340/450 nm, Alexa 350 dye-equivalents; active compounds read high. max dye-equivalent concentration, M. 11% of 59,000 active. AID 590; in the data active means max dye-equivalent concentration above about 10 nM; inconclusive means mostly about 1.1 nM to 9.6 nM
Starred values were filed as active, the others as inactive; i = inactive; ? = inconclusive; nt = no result shown; [ ] = another dose, or the depositor's remark. The list is not random: actives were taken first. Their share in the collection is about 13%. Unless noted, the call rests on the fitted dose curve; in most records, active means well fitted curve in the direction sought with a large enough effect; inconclusive means small, poorly fitted or top-dose-only effect, or another doubt; inactive means no such curve, though single readings can be large; an effect the other way counts as inactive or inconclusive.

SMILES | USP2a inhib | HADH2 inh | AID923 | HSD17B inhib | 4-MU autofl | A350 autofl
COC(=O)C/C=C\[C@@H](C)[C@@H](/C=N\O[C@@H]1O[C@H](COC(C)=O)[C@H](OC(C)=O)[C@H](OC(C)=O)[C@H]1OC(C)=O)OC | nt | 2.9%[11.4 µM] | -1.1%[11.5 µM] | -0.3%[11.4 µM] | nt | nt
Cc1cc(C(=O)OCC(=O)N2CCOCC2)c2ccccc2n1 | -4.3% | -8.4% | -0.6% | -14.0% | i | i
O[C@H]([C@H](O)[C@@H](O)c1nc2ccccc2[nH]1)[C@@H](O)c1nc2ccccc2[nH]1 | nt | 6.5%[11.4 µM] | -1.6%[11.5 µM] | 8.0%[11.4 µM] | i | i
COCCCNC(=O)Cn1nc(-c2ccc(C)cc2)ccc1=O | 4.2% | -3.8% | 0.4% | 25.1µM* | i | ?
COc1ccccc1NC(=O)C1CCCN(S(=O)(=O)c2cccc3nsnc23)C1 (configuration not stated) | 38.2% | 5.6% | 2.3% | -7.1% | i | i
COc1ccc(NC(=O)c2cc(-c3ccc(C)o3)nc3ccccc23)cc1OC | 44.4% | -2.3% | 6.1% | ? | 4.39e-08M* | 5.01e-08M*
CC[C@H]1NC(=O)c2cc(S(N)(=O)=O)c(Cl)cc2N1 | 33.8%[17.1 µM] | -12.7%[25.6 µM] | -0.4%[25.7 µM] | ? | 7.04e-08M* | 6.2e-08M*
COc1ccc(S(=O)(=O)N2CCN(c3c(C)cccc3C)CC2)cc1OC | nt | 12.9% | 2.4% | 0.6% | nt | nt
CCC1=C(OC(=O)N(CC)CC)N2C(=O)OC(=NCCOC)[C@]2(C)[C@H]2C1=CC[C@H]1C(=O)N(C)C(=O)[C@H]12 | nt | nt | 2.1% | 7.3% | nt | nt
CCOC(=O)N1CCN(C(=O)COc2ccc(S(=O)(=O)NC(C)C)cc2)CC1 | nt | 2.0% | 1.6% | -3.1% | nt | nt
Cc1occc1C(=O)Nc1sc2c(c1C(N)=O)CCCCC2 | 20.1% | ? | 0.7% | ? | 2.35e-08M* | 2.9e-08M*
C[C@@H](CCC(=O)O)C(=O)O | nt | 1.6%[11.4 µM] | 4.1%[11.5 µM] | 5.2%[11.4 µM] | ? | 1.05e-08M*
COc1ccc(CNC(=O)Cn2nc(-c3ccc4c(c3)OCCO4)ccc2=O)cc1 | 19.9% | -13.7% | 1.5% | i | 1.6e-07M* | 1.32e-07M*
FC(F)(F)c1nnc2sc(-c3cccs3)nn12 | 5.9% | -10.1% | -1.5% | -20.0% | i | i
Cc1ccc(CNc2ccc3c(c2)OCO3)cc1 | 35.9% | 15.7% | 13.2% | -22.9% | i | ?
O=C(NC1CCCCC1)C1CCCN1S(=O)(=O)c1cccc2nsnc12 (configuration not stated) | -0.5% | 1.7% | -0.7% | -13.6% | i | i
N#CCCN(C1CCCCC1)S(=O)(=O)CCOc1ccccc1 | 1.0% | 0.9% | 0.8% | 2.7% | i | i
COc1ccc2nc(NC(=O)C3CCN(S(=O)(=O)c4cccc5nsnc45)CC3)sc2c1 | 25.6% | -2.3% | -0.7% | -6.9% | i | i
O=C(NCc1ccc2c(c1)OCO2)c1c(O)c2cccc3c2n(c1=O)CCC3 | 16.7% | -0.9% | -0.4% | ? | 1.03e-08M* | ?
Cc1nc2c(c(=O)n1CC1CCCO1)c1nc3ccccc3nc1n2CCC(C)C (configuration not stated) | nt | nt | nt | nt | 5.49e-08M* | 5.06e-08M*
CCOC(=O)c1ccc(N=c2sc(C(=O)OC)cc(=O)n2C2CC2)cc1 | ? | 15.2% | 1.8% | 1.7% | i | i
c1ccc(SCCSc2ccccc2)cc1 | nt | -5.6% | 1.0% | 3.4% | nt | nt
Cc1cccc(C)c1[N+](=O)[O-] | nt | 1.9% | -0.7% | -2.0% | nt | nt
